High-throughput results from PubChem BioAssay.
KKLEB cytotox: cytotoxicity in KKLEB CF airway cells, primary screen, cytotoxicity control for CF NF-kB inhibitor project, cell-based, uHTS, fluorescence assay plates; activity change (cytotoxicity), % at 5 µM; AID 602141, 2011; actives 0.36% (n = 360,000); KKLEB CF airway cells viability, ATPlite luminescence, overnight; active compounds read low; cells stimulated with P. aeruginosa culture filtrate;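 active = corrected activity change at or below -50% at 5 µM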
ABHD5-PLIN5 inh: ABHD5-PLIN5 interaction inhibitors, primary screen, cell lysate, split luciferase complementation, luminescence; Split G. princeps luciferase complementation, 4 h; inhibition, % at 4 µM; actives 0.78% (n = 360,000); AID 602281, 2012;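 active = inhibition above the mean inhibition across every tested compound plus 3 SD, cut at about 22% in these data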;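 note: 0% = DMSO only wells and the 100% control is not disclosed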
Peg3 promoter: Peg3 promoter-driven luciferase inhibitors, primary screen, cell-based, HeLa, luciferase luminescence; HeLa PEG-Prom luciferase reporter, overnight; inhibition, % at 20 µM; actives 1.7% (n = 360,000); AID 588405, 2011;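 active = inhibition of at least 50% at 20 µM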
TRPM1 prom inh: inhibitors of MITF-dependent TRPM1 promoter reporter, primary screen, cell-based, SK-MEL-5, single point, luciferase; actives 0.83% (n = 330,000); SK-MEL-5 TRPM1 promoter luciferase, 24 h; inhibition, % at 12.5 µM;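 active = mean inhibition across replicates of 60% or more, whatever share of single replicates reaches that level; inconclusive = some that reach 60%, reason not given; inactive = mean inhibition across replicates below 60%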
HIF-2a inh: HIF-2a reporter inhibitors, primary screen, luminescence, 786-0 RCC cells. actives 0.72% (n = 360,000). 786-0 RCC cells HIF-2a reporter, luciferase luminescence, overnight. AID 624352, 2012. inhibition, % at 18.8 µM;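 active = inhibition of the luminescence signal of 40% or more relative to plate controls, in a single-dose primary screen at 18.75 µM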
CF NFkB inh: inhibitors of PAF-induced NF-kB signaling, primary screen, cell-based, GFP fluorescence, uHTS; KKLEB NF-kB-GFP reporter, GFP fluorescence overnight; inhibition, % at 5 µM; actives 0.86% (n = 360,000); AID 588850, 2011;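 active = at least 50% inhibition at 5 µM, scaled per plate between neutral and stimulator controls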;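 note: PAF is a Pseudomonas aeruginosa culture filtrate used as stimulus; plate controls were PAF-stimulated DMSO wells for no effect and unstimulated DMSO wells for full effect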
ABHD5-PLIN5 conf: ABHD5-PLIN5 interaction inhibitors, confirmation, biochemical, luminescence; AID 651612, 2012; shares compounds with ABHD5-PLIN5 inh; inhibition, % at 4 µM; actives 67% (n = 2,200); in the data active = inhibition above about 23%;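 note: 0% = DMSO vehicle wells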
HNF4 counter: HNF4 dimerization inhibitors, counter-screen for ABHD5-PLIN5 interaction inhibitor project, biochemical, split-luciferase complementation, luminescence. shares compounds with ABHD5-PLIN5 inh. actives 77% (n = 2,200). inhibition, % at 4 µM;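 active = mean inhibition across replicate wells exceeding the computed hit threshold, cut at about 13% in these data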;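 note: light from luciferase halves that rejoin when HNF4 fusion proteins dimerize; 0% = DMSO only wells and the 100% control is not given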
Target sequence (P41235 whole entry, looked up, the tested form may be a part): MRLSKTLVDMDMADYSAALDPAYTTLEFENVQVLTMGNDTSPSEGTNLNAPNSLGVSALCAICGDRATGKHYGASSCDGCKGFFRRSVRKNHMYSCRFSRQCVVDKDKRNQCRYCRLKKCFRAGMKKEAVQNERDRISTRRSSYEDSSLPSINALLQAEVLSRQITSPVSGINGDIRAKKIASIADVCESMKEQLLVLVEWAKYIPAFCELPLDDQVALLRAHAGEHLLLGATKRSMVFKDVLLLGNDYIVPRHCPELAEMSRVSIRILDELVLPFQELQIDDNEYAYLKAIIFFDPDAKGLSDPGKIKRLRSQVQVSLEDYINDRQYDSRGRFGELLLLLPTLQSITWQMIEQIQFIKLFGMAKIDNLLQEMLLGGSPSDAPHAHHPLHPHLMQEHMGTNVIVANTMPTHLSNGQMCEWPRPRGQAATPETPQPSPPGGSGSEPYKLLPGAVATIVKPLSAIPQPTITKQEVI
* hit, by the source's call; u = inconclusive; x = not tested or not shown. Only some compounds are listed: those with a hit (about 3.1% of all), similar ones and a draw of the others.

SMILES	KKLEB cytotox	ABHD5-PLIN5 inh	Peg3 promoter	TRPM1 prom inh	HIF-2a inh	CF NFkB inh	ABHD5-PLIN5 conf	HNF4 counter
O=Cc1ccc(C(=O)OCC(=O)Nc2ccc(F)cc2F)cc1	5.0	3.2	0.9	0.6	15.0	-13.9	x	x
C(=C\c1ccccc1)/CN1CCN(C(CCc2ccccc2)c2nnnn2C2CCCCC2)CC1 (stereo not given)	-25.4	0.5	9.8	x	-25.5	10.5	x	x
Cn1c(=O)[nH]c2nnc(-c3ccc(Cl)c(Cl)c3)nc2c1=O	5.8	-1.0	-52.1	6.2	-85.0	9.5	x	x
CCOc1cc(NC(=S)NCCCN2CCOCC2)c(OCC)cc1NC(=O)c1ccc(C)cc1	0.7	-8.2	20.3	-5.1	12.0	16.2	x	x
CCCCCc1cc(=O)oc2c(C(CCN(CC)CC)c3cc(OC)c(OC)c(OC)c3)c(OC)cc(OC)c12 (stereo not given)	-10.6	27.2*	104.5*	92.8*	-7.2	12.1	16.4	1.8
Cc1ccc(-n2ncc3c2CCCC3NC(=O)CCCN2CCCCC2=O)cc1C (stereo not given)	3.8	-2.3	-18.3	-1.4	-25.7	-0.3	x	x
O=C1C=C(N2CCN(C3=CC(=O)CCC3)CC2)CCC1	8.8	47.7*	8.1	-2.9	11.2	7.4	9.5	19.5*
Cc1nc2nc(SCC(=O)NCCCN3CCCC3)nn2c(C)c1Cc1ccccc1Cl	-16.0	0.7	-5.9	-21.5	10.1	9.7	x	x
Cc1ccc(NC(=O)CN2C(=O)N/C(=C/c3ccc(C)o3)C2=O)cc1	-5.2	42.0*	-4.3	-10.6	-3.0	9.2	45.6*	87.7*
C[C@H](CO)N1C[C@H](C)[C@@H](CN(C)Cc2ccc(Cl)c(Cl)c2)Oc2c(NC(=O)Cc3ccccc3)cccc2C1=O	2.8	26.3*	44.4	4.2	6.5	8.4	4.7	-0.1
COC(=O)c1ccc(/C=C/C(=O)c2ccc(OC)c(OC)c2)cc1	7.2	32.9*	42.7	0.2	33.8	-0.3	65.6*	60.7*
C#CCOCCOCCOCCNc1nc(N2CCN(C(=O)CCCCCCCCCCNC(=O)[C@H](CCCCN)n3cc(C)nn3)CC2)nc(N2CCN(C(=O)CCCCCCCCCCNC(=O)[C@H](CCCCN)n3cc(CCCC(=O)O)nn3)CC2)n1	15.8	6.7	8.7	0.9	0.4	15.8	x	x
O=C(COC(=O)CC1CCCC1)Nc1cccc(F)c1	4.0	10.5	3.8	-5.8	3.3	-7.8	x	x
Cc1cccc(C(=O)Nc2ccc(C(=O)N/N=C/c3cccnc3)cc2)c1	-2.3	-2.2	-4.1	-7.6	11.1	0.4	x	x
C=CCN1C(=O)c2ccc(C(=O)N(C)CC(=O)Nc3cccc(F)c3)cc2C1=O	-6.5	0.4	8.0	-7.9	15.1	-0.2	x	x
CC(C)CNC(=O)C1CCN(c2ccc(S(=O)(=O)N3CCOCC3)cc2[N+](=O)[O-])CC1	-7.3	-2.1	-0.6	11.1	15.0	1.7	x	x
Oc1cc(NCCN2CCOCC2)cc2cccnc12	-10.8	51.0*	19.6	u	4.7	16.1	-4.5	3.6
COCCNC(=O)/C(C#N)=C/c1cccc(/C=C(\C#N)C(=O)NCCOC)c1	2.3	48.0*	20.2	65.3*	39.6	21.2	97.6*	70.6*
Cc1ccc(CC2S/C(=C(/C#N)C(=O)NCc3ccco3)N(c3ccccc3)C2=O)cc1 (stereo not given)	-11.1	23.4*	-7.7	4.7	8.8	11.1	10.1	12.8*
COc1ccc(/C=C/C(=O)c2cc(F)ccc2OC(=O)c2ccc(OC)c(OC)c2)cc1OC	-4.6	46.0*	22.8	-11.5	1.7	4.6	76.6*	52.4*
COc1ccc(-n2c(O)c(/C=C3\C=Nc4ccccc43)c(=O)[nH]c2=O)cc1	-11.6	31.4*	15.6	1.9	21.0	-34.1	11.3	23.5*
S=C(NCCc1ccccn1)NC1CC2CCC1C2 (stereo not given)	-17.3	62.5*	-106.3	-41.9	-139.2	18.5	0.6	-2.4
CCOC(=O)Cn1c(COc2ccccc2OC)[n+](C)c2ccccc21	-0.6	2.2	7.7	x	15.8	1.3	x	x
COc1cc(/C=C/C(=O)c2ccc(F)cc2)cc(OC)c1OC	2.6	37.6*	9.9	45.7	39.4	10.4	68.0*	53.4*
O=C(Cc1csc(Nc2nc(=S)[nH]c3ccccc23)n1)NCc1cccc(Cl)c1	-28.7	-8.0	45.2	14.2	3.4	14.9	x	x
SMILES	KKLEB cytotox	ABHD5-PLIN5 inh	Peg3 promoter	TRPM1 prom inh	HIF-2a inh	CF NFkB inh	ABHD5-PLIN5 conf	HNF4 counter
COC(=O)C1CCN(c2cc(=O)n(-c3ccc(OC)cc3)c(=O)[nH]2)CC1	6.6	24.3*	-5.4	-3.3	8.2	-20.7	-3.3	5.4
O=C1C=CC(n2cc(F)c(=O)[nH]c2=O)O1 (stereo not given)	-15.5	30.8*	-9.6	x	-13.5	33.8	41.8*	33.1*
O=C(Cc1ccc(Cl)c(Cl)c1)N1CCOCC1	-6.8	1.1	5.5	8.8	1.5	5.0	x	x
N#Cc1cc(Oc2cccc3cccnc23)c(-n2nnc3ccccc32)cc1C#N	-8.4	69.5*	21.9	22.3	27.9	-7.8	13.0	50.5*
Cn1nnc(NC(=S)NC(=O)/C=C/c2ccco2)n1	1.5	23.6*	-29.2	4.9	14.2	5.9	4.6	5.2
CC1(C)C(c2ccco2)=[N+]([O-])C2(CCCCC2=O)N1O (stereo not given)	7.6	4.3	5.4	13.7	-5.5	8.5	x	x
COc1cccc(O)c1CN1CCC(C(=O)Nc2ccc(Oc3cccnc3)cc2)CC1	-9.8	4.2	22.0	17.5	21.2	5.6	x	x
Cc1cc2cc(C)c(NCCNC(=O)c3cccs3)nc2cc1C	-9.4	2.0	25.1	-0.9	-7.5	-7.1	x	x
CCCCC[C@H](O)/C=C/C1C(=O)C=C[C@H]1C/C=C\CCCC(=O)OC (stereo not given in full)	1.8	36.2*	94.6*	63.6*	17.4	48.4	45.4*	61.3*
Cc1nnc(SCC(=O)NCC(=O)Nc2ccc(F)c(F)c2F)n1Cc1ccccc1	20.3	-1.5	8.9	29.2	9.6	-8.2	x	x
C=CCOc1ccc(C(=O)/C=C2/C(=O)Nc3ccccc32)cc1	-15.8	67.2*	24.7	1.2	5.4	10.6	71.8*	67.5*
O=C(O)CCC(=O)NNc1nc2ccccc2nc1-c1ccccc1	-3.2	-3.5	5.6	-7.6	7.7	0.0	x	x
COc1ccc(/C=C/C(=O)c2ccc(C(=O)/C=C/c3ccc(OC)c(OC)c3)cc2)cc1OC	-14.2	55.1*	43.8	15.2	32.8	-45.4	98.0*	90.8*
O=C(c1cnn(-c2ccccc2)c1)c1cc(Br)ccc1O	0.0	-4.7	-36.6	x	-11.7	10.4	x	x
O=C(C=Cc1cccc(Cl)c1)c1ccccc1	5.3	51.3*	101.9*	-13.2	-228.0	23.8	97.5*	93.9*
